mHTT CaM bind = inhibitors of human mutant huntingtin-calmodulin interaction. P42858. AlphaScreen His-mHTT/GST-CaM binding, luminescence. inhibition, % at 15 µM. 190,000 compounds, 3.6% hits
Pf apPOL block = Pf-apPOL DNA polymerase inhibition. Recombinant Pf-apPOL, molecular beacon fluorescence, 1.5 h. inhibition, % at 10 µM. 210,000 compounds, 0.25% hits
Large screens that a line does not name were inactive; ! = not active in a repeat. A selection: hits, their analogues and other compounds. The true share with any hit is near 3.6%. Rule as the data show it: active = inhibition above about 50%; inactive = the rest.

Cc1cccc(-c2noc(C3CCCN3S(=O)(=O)c3cccc(Cl)c3C)n2)c1 (stereo not drawn)	none
O=C(c1cc2c(s1)CCC(C(=O)N1CCCC1)C2)N1CCCCCC1 (stereo not drawn)	none
CC1(c2ccccc2)CC(C)(C)N2C(=O)C(=O)c3cccc1c32 (stereo not drawn)	mHTT CaM bind 80.0
COc1ccc(Cl)cc1N=CC1=C(O)CC(C)(C)CC1=O	none
CC[C@@H]1C(c2cccc(Cl)c2)=NN(c2ccc(Br)cc2)[C@H]1C(=O)N1CCOC1=O	mHTT CaM bind 95.1
Cc1cccc(-c2nc(C)c(CCNC(=O)C(=O)NC(C)c3ccccc3)s2)c1 (stereo not drawn)	none
O=C1C2=C(Nc3ccccc3SC2c2ccccc2[N+](=O)[O-])c2ccccc21 (stereo not drawn)	mHTT CaM bind 53
Cc1ccc2c(Nc3ccc(F)cc3C)c(-c3nc(C)no3)cnc2n1	mHTT CaM bind 58
Cc1noc(NS(=O)(=O)c2ccc(NC(=O)COc3cc(Cl)ccc3Cl)cc2)c1C	none
CCN1CCC2(CC1)N=C(c1ccc(C)c(C)c1)CC(c1cc(Cl)ccc1O)N2 (stereo not drawn)	none
COc1ccc(C(=O)CSc2nnc(CCn3ccc(=O)[nH]c3=O)o2)cc1OC	none
COc1ccc(NC(NC(=O)c2cc([N+](=O)[O-])cc([N+](=O)[O-])c2)C(Cl)(Cl)Cl)cc1 (stereo not drawn)	mHTT CaM bind 69
CC(=O)N(Cc1ccc2c(c1)CN(C(=O)C(C)(C)C)CCO2)c1ccc(C)cc1	mHTT CaM bind 73
COc1ccc(C2CC(c3ccccc3)=NN2C(=O)CN2CCCCC2C)cc1 (stereo not drawn)	none
NC(=Nc1nc2ccccc2o1)NC(=O)c1ccco1	none
COc1ccccc1N(CC(=O)NC1CC2CCC1C2)S(C)(=O)=O (stereo not drawn)	none
COc1cccc(NC2=C(NCCO)C(=O)c3ccccc3C2=O)c1	none
CC1CCCN(C(=O)c2ccc(Cl)cc2[N+](=O)[O-])C1 (stereo not drawn)	Pf apPOL block 80
CCS(CC)=NS(=O)(=O)c1ccc([N+](=O)[O-])cc1	none (no result: mHTT CaM bind)
O=C(Nc1cccnc1)C1CCCN(c2nnc3ccccn23)C1 (stereo not drawn)	none
O=C(NCc1ccc(F)cc1)N1CC(C(=O)N2CCCCC2)C2(CCOCC2)C1 (stereo not drawn)	none
O=C(O)CC(CC(=O)Nc1ccc(C(=O)O)cc1)c1ccccc1 (stereo not drawn)	Pf apPOL block 94.4
Cc1ccc(COCc2nn(C)c3c2CN(C(=O)Nc2ccccc2)CC3)cc1	none
CC1=CC(=NS(=O)(=O)c2ccc([N+](=O)[O-])cc2)C=C(C)C1=O	mHTT CaM bind 67.0
CN1C2=C(C(=O)CC(C)(C)C2)C(c2ccc(O)c(Cl)c2)C2=C1CC(C)(C)CC2=O	none
Cc1cc2c3c(c(Br)cc(S(=O)(=O)O)c3n1)C(=O)c1ccccc1-2	mHTT CaM bind 99.0
COc1ccc(NC(=O)c2c(NCc3ccccn3)sc3c2CCCC3)c(OC)c1	mHTT CaM bind 53.0
CCN1/C(=C/c2cccc[n+]2C)C=Cc2cc(C)ccc21	none
NNC(=O)CSCCS(=O)(=O)c1ccccc1	none (no result: mHTT CaM bind)
CCN(CCCNC(=O)Cn1cc2c(n1)CCCC2)Cc1ccccc1	none
COC(CNC(=O)c1cnn2c(C)c(Cc3ccccc3)c(C)nc12)OC	none
Cc1sc2c(=O)n(CC3CC3)cnc2c1C(=O)NCc1cccc(Cl)c1	none
CCOc1cccc2cc(-c3cc(=O)oc4cc(OCC=C(C)C)ccc34)c(=O)oc12	none
Cc1[nH]c2ccccc2c1C(=O)CN1CCCCC1	none
Cc1oc2c3c(ccc2c(=O)c1-c1ccccc1)OCN(Cc1ccccn1)C3	mHTT CaM bind 69.1
O=C(c1ccc(-c2cccnc2)nc1)N1CCN(c2ccccc2)CC1	none
COCc1c(C(=O)O)nnn1-c1ccccc1F	none
COc1ccc(C(C(=O)Nc2ccc3c(c2)OCO3)N(C)C(=O)Cc2c[nH]c3ccccc23)cc1 (stereo not drawn)	mHTT CaM bind 75.0
Cc1cccc(C2=NN(c3ccc(Br)cc3)[C@@H](C(=O)N3CCOC3=O)[C@@H]2c2ccc(F)cc2)c1	mHTT CaM bind 76.2
Cc1ccc2nc3c(cc(C(=O)NCc4ccco4)c(=N)n3Cc3ccco3)c(=O)n2c1	mHTT CaM bind 66
COCCNC(=O)c1cnn2c(C)c(Cc3cccc(Cl)c3)c(C)nc12	none
O=C(O)/C=C/c1cccc(N=Cc2ccc([N+](=O)[O-])o2)c1	mHTT CaM bind 71
COCCC1CCN(C(=O)c2ccc(C(F)(F)F)cc2)CC1	none
O=C(c1cc(F)ccc1F)N1CCC(n2nc(-c3ccsc3)ccc2=O)CC1	mHTT CaM bind 97.5
Cc1cccc(C2C=C(c3ccc(Br)cc3)Nc3nnnn32)c1 (stereo not drawn)	none
O=C(Nc1nnc(-c2cc(Cl)sc2Cl)o1)C1COc2ccccc2O1 (stereo not drawn)	mHTT CaM bind 81
Cc1cccc(-n2ncc3c(N4CCOCC4)ncnc32)c1	none
O=[N+]([O-])c1ccc(N2CCOCC2)nc1	none
COc1cccc(N2CCN(c3nc(C(=O)N(C)C)cs3)CC2)c1	none
C#CCOCC1CCCN(C(=O)c2ccccn2)C1 (stereo not drawn)	none
Cc1nc2sccn2c1-c1csc(Nc2ccc([N+](=O)[O-])cc2)n1	none
CCSc1nnc(NC(=O)CN(C)c2nc3c(C)ccc(C)c3s2)s1	none
O=C(c1ccccc1C(F)(F)F)N1CCN(c2ccc3nnc(C4CC4)n3n2)CC1	none
COc1cccc(Nc2ncc3c(n2)CCN(Cc2ccc(OC(C)C)cc2)C3)c1	mHTT CaM bind 50.9
CN(CC(=O)NCc1ccccc1)S(=O)(=O)c1ccc2[nH]c3c(c2c1)CCCC3	none
COc1ccccc1C1CC(c2cc(F)ccc2O)=NN1 (stereo not drawn)	none
COc1ccccc1N1CCN(Cc2cc([N+](=O)[O-])c(O)c3ncccc23)CC1	mHTT CaM bind 100
CC(C)Cn1cc(C(=O)Nc2cccc(Cl)c2)c2c3ccccc3n(C)c2c1=O	none
Cc1ccc2[nH]cc(CCN3CC(C(=O)Nc4cccc(Cl)c4)CC3=O)c2c1 (stereo not drawn)	none
Cn1c(=O)cc2c3c(c(Br)ccc31)C(=O)c1ccccc1-2	none
N#Cc1cc2c(N)c(C(=O)c3ccc(Cl)cc3)sc2nc1N	none
Cc1oc2c3c(ccc2c(=O)c1-c1ccccc1)OCN(CC1CCCO1)C3 (stereo not drawn)	none
C=C1CCN([C@@H](CC(C)C)C(=O)NCCCc2ccccc2)S(=O)(=O)c2ccccc21	mHTT CaM bind 65
COc1cc(C(=O)n2c(C)nc3ccccc32)cc(OC)c1OC	mHTT CaM bind 89.2
O=C(NCc1ccc(F)cc1)N1CCC2(CC1)Nc1ccccc1-n1cccc12	mHTT CaM bind 56
O=C(Nc1c[nH]c2ccccc12)N1CCN(c2cccc(C(F)(F)F)c2)CC1	mHTT CaM bind 59.0
CC(Cl)C(=O)Nc1c(Cc2ccccc2)nc2ccccn12 (stereo not drawn)	Pf apPOL block 72
COc1cc(C(CCN2CCOCC2)c2c(OC)cc(OC)c3c(C)cc(=O)oc23)cc(OC)c1OC (stereo not drawn)	none
Cc1ccc(C)c(N2CCN(C(=O)c3ccc(-c4cccnc4)nc3)CC2)c1	mHTT CaM bind 64
O=C(CN1CCOCC1)N1N=C(c2ccccc2)CC1c1ccc(Cl)cc1 (stereo not drawn)	none
